# Measured values published in PubChem BioAssay (Tox21).
# Unmarked numbers belong to inactive results. Inconclusive results are not listed. Where a call stands in place of a potency, no number is given. Calls of active or inactive are those of the source. Unless noted, calls come from the whole dose curve; as a rule, active = well fitted curve in the direction sought with a large enough effect in the repeat runs; inconclusive = weak or mixed curves; inactive = no such curve, though single readings can be large; an effect the other way counts as inactive or inconclusive.
# How the values were obtained:
# [1] = qHTS assay for small molecule agonists of the p53 signaling pathway (AID 651631; calls by dose curve; note: nearly all actives have a fitted effect of over 15% in size; note: potency is the fitted concentration of half-maximal effect)
# In short: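 We treat p53RE-bla HCT-116 cells with compounds for 16 h at 37 °C, add LiveBLAzer B/G FRET substrate for 2 h at room temperature, and measure fluorescence intensity.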
# [2] = qHTS assay for small molecules that induce genotoxicity in human embryonic kidney cells expressing luciferase-tagged ATAD5 (AID 651632); note: nearly all actives have a fitted effect of over 15% in size
# In short: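 A rise in luciferase signal from ATAD5-tagged HEK293T cells marks genetic stress. Cells were exposed to compounds for 16 hr at 37C, 5% CO2, then luciferase was quantified after a 30 min room-temperature incubation with Amplite.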
# [3] = qHTS assay for small molecule agonists of the p53 signaling pathway - cell viability (AID 651633; calls by dose curve;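 note: p53RE-bla HCT reporter cells with a stable beta-lactamase p53 reporter; nearly all actives have a fitted effect of over 30% in size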)
# In short: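 p53RE-bla cells, seeded at 4,000 per well and rested 5 h at 37 C/5% CO2, received compounds in DMSO for 16 h at 37 C. CellTiter-Glo was then added, and luminescence was read after 30 min at room temperature to gauge cytotoxicity.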
# [4] = qHTS assay for small molecule disruptors of the mitochondrial membrane potential - cell viability (AID 720634; calls by dose curve;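 note: human HepG2 liver cancer cells; nearly all actives have a fitted effect of over 20% in size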)
# In short: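 Cytotoxicity was quantified from ATP content by CellTiter-Glo luminescence in the same wells as the MMP dye read-out. HepG2 (2,000 cells/well) were plated overnight and exposed to compounds for 1 hr at 37 C.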
# [5] = qHTS assay for small molecule disruptors of the mitochondrial membrane potential (AID 720635); note: potency is the fitted concentration of half-maximal effect
# In short: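 HepG2 cells (2,000/well) attached overnight at 37C, then took compound for 1 hr at 37C, 5% CO2. Mito-MPS dye was added for 30 min; fluorescence was read at 490/535 nm (monomers) and 540/590 nm (aggregates).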
# [6] = qHTS assay to test for compound auto fluorescence at 535 nm (green) in HepG2 cells (AID 720675)
# [7] = qHTS assay to test for compound auto fluorescence at 460 nm (blue) in HEK293 cells (AID 720678)
# In short: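 HEK293 cells (2,000/well, medium with 10% dialyzed FBS) attached 4-5 hr, then exposed to compound overnight at 37C, 5% CO2. Blue fluorescence read at 405/460 nm, with triamterene as reference fluorophore.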
# [8] = qHTS assay to test for compound auto fluorescence at 590 nm (red) in HEK293 cells (AID 720679)
# In short: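 HEK293 cells (2,000/well, 10% dialyzed FBS) attached 4-5 hr, then dosed with compound or DMSO and incubated overnight at 37C, 5% CO2. Red fluorescence read at 540/590 nm, Rose Bengal sodium as reference fluorophore.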
# [9] = qHTS assay to test for compound auto fluorescence at 535 nm (green) in HEK293 cells (AID 720680)
# [10] = qHTS assay to test for compound auto fluorescence at 460 nm (blue) in HEK293 cell free culture (AID 720681)
# In short: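 Test compounds were pinned into cell-free culture medium (DMEM with 10% FBS) and fluorescence was read directly at Ex/Em 405/460 nm. Signals were expressed as fluorescence equivalents of triamterene, with DMSO vehicle as control.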
# [11] = qHTS assay to test for compound auto fluorescence at 535 nm (green) in HEK293 cell free culture (AID 720682)
# In short: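 Green-channel intensity (Ex/Em 485/535 nm) was recorded from compound-treated wells containing only DMEM with 10% FBS. Fluorescein provided the equivalency standard.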
# [12] = qHTS assay to test for compound auto fluorescence at 590 nm (red) in HEK293 cell free culture (AID 720683)
# In short: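 Tox21 10K library compounds were pinned into cell-free DMEM with 10% FBS and fluorescence was read at excitation 540 nm. Activity is expressed as Rose Bengal sodium equivalency.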
# [13] = qHTS assay to test for compound auto fluorescence at 590 nm (red) in HepG2 cell free culture (AID 720684)
# In short: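 Readout: intrinsic compound fluorescence at 590 nm emission after 540 nm excitation, scaled to Rose Bengal sodium. Matrix was cell-free MEM with 10% FBS; DMSO vehicle wells served as control.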
# [14] = qHTS assay to test for compound auto fluorescence at 460 nm (blue) in HepG2 cell free culture (AID 720685)
# In short: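 Cell-free plates of MEM plus 10% FBS received 23 nL compound or DMSO vehicle; blue-channel (405/460 nm) intensity scored against triamterene as reference fluorophore.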
# [15] = qHTS assay to test for compound auto fluorescence at 535 nm (green) in HepG2 cell free culture (AID 720686)
# [16] = qHTS assay to test for compound auto fluorescence at 460 nm (blue) in HepG2 cells (AID 720687)
# In short: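 Cells (2,000/well in MEM with 10% FBS) attached overnight at 37 C, then were exposed to compound or DMSO for 1 hr at 37 C, 5% CO2. Fluorescence read at Ex/Em 405/460 nm, expressed as triamterene-equivalent signal.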
# [17] = target: Glucocorticoid receptor (Homo sapiens) (UniProt P04150); experiment: qHTS assay to identify small molecule agonists of the glucocorticoid receptor (GR) signaling pathway (AID 720691; active = well fitted activation curve with a large enough effect in the signal ratio in the repeat runs, not every such curve was filed as active; the % refers to the signal ratio); details: GR-bla HeLa, beta-lactamase reporter ratio, 18 h; activation: at 62.4 µM (top of the series)
# Glucocorticoid receptor (Homo sapiens), sequence (P04150 whole entry, looked up): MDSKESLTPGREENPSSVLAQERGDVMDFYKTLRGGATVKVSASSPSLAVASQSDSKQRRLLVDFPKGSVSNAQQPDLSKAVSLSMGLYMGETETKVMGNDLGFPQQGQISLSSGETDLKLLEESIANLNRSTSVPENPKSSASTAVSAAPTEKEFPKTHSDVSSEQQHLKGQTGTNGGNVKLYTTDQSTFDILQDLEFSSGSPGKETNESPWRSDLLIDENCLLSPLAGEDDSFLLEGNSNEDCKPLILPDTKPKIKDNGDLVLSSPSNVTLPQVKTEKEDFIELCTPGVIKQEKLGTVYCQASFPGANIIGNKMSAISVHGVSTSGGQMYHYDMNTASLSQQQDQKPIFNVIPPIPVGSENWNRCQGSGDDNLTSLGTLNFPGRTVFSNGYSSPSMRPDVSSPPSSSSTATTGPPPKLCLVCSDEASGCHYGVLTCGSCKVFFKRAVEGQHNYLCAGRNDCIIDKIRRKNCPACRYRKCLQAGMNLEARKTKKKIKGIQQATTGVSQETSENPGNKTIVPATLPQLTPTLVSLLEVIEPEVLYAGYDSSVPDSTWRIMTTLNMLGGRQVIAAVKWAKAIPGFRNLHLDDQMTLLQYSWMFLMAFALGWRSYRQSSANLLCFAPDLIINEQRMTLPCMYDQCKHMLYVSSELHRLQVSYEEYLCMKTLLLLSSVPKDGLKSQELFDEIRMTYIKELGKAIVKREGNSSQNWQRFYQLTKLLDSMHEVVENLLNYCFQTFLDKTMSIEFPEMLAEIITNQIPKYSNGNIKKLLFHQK
# In short: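 Agonist-mode qHTS in HeLa cells stably expressing a glucocorticoid-response-element beta-lactamase reporter. Fluorescence intensity read with FRET substrate (2 h, room temperature) after 18 h compound treatment at 37 C.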
# [18] = target: Glucocorticoid receptor (Homo sapiens) (UniProt P04150); experiment: qHTS assay to identify small molecule antagonists of the glucocorticoid receptor (GR) signaling pathway (AID 720692; active = well fitted inhibition curve with a large enough effect in the signal ratio in the repeat runs, not every such curve was filed as active; the % refers to the signal ratio; note: potency is the fitted concentration of half-maximal effect)
# In short: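 Inhibition of dexamethasone-driven (5 nM final) beta-lactamase expression was measured in GRE-reporter HeLa cells over 18 h at 37C. Fluorescence was read after 2 h with the B/G FRET substrate at room temperature.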
# [19] = qHTS assay for small molecules that induce genotoxicity in human embryonic kidney cells expressing luciferase-tagged ATAD5 - cell viability (AID 651634; calls by dose curve; note: nearly all actives have a fitted effect of over 25% in size; note: potency is the fitted concentration of half-maximal effect)
# In short: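 Cytotoxicity counter-readout: after 15.5 hr compound treatment at 37C, live-cell protease activity in ATAD5-luciferase HEK293T cells measured by CellTiter-Fluor fluorescence, 30 min development at 37C.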
# [20] = qHTS assay to test for compound auto fluorescence at 590 nm (red) in HepG2 cells (AID 720674)
# In short: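 Intrinsic compound fluorescence in the red window (Ex/Em 540/590 nm) is measured in attached HepG2 cells exposed for 1 hr, DMSO vehicle as baseline, benchmarked to Rose Bengal sodium.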
Structure (SMILES),Potency [1],Potency [2],Potency [3],Potency [4],Potency [5],Potency [6],Potency [7],outcome [8],outcome [9],Potency [10],outcome [11],outcome [12],outcome [13],Potency [14],Potency [15],Potency [16],Potency [17],Potency [18],Potency [19],outcome [20]
CCN(CC)C(=O)N[C@@H]1C=C2c3cccc4[nH]cc(c34)C[C@@H]2N(C)C1,inactive,inactive,inactive,inactive,1.68 µM (active),inactive,inactive,inactive,inactive,inactive,inactive,inactive,inactive,inactive,inactive,inactive,inactive,inactive,,
O=P(Cl)(Cl)Cl,inactive,inactive,,inactive,inactive,,inactive,inactive,inactive,inactive,inactive,inactive,inactive,inactive,inactive,inactive,inactive,inactive,inactive,
CSC1=N[C@@](C)(c2ccccc2)C(=O)N1Nc1ccccc1,inactive,inactive,,,61.1 µM (active),inactive,inactive,inactive,inactive,inactive,inactive,inactive,inactive,inactive,inactive,inactive,inactive,,inactive,inactive
C#CCO,inactive,inactive,,,,,inactive,,inactive,inactive,inactive,inactive,inactive,inactive,inactive,inactive,inactive,inactive,inactive,inactive
CC[C@]1(O)CC[C@H]2[C@@H]3CCC4=CCCC[C@@H]4[C@H]3CC[C@@]21C,3.76 µM (active),inactive,,,7.5 µM (active),inactive,inactive,inactive,inactive,inactive,,inactive,inactive,inactive,inactive,inactive,,1.69 µM (active),10.6 µM (active),inactive
CCOP(=S)(OCC)Oc1cc(C)nc(N(CC)CC)n1,inactive,inactive,inactive,,48.6 µM (active),inactive,inactive,,,inactive,inactive,inactive,inactive,inactive,,inactive,inactive,,inactive,inactive
CCC(C)Br (stereo not drawn),inactive,inactive,inactive,inactive,,inactive,inactive,,inactive,inactive,inactive,inactive,inactive,inactive,inactive,inactive,,,inactive,
